# TbPYK inhibitor: T. brucei pyruvate kinase inhibition; Q57TT1; TbPYK enzyme, Kinase-Glo Plus ATP luminescence, 45 min; Potency, µM (series often up to 76.8 µM), for inactives: at the top dose activity, negative = inhibition, most hits filed as inhibitors; 410,000 compounds, 0.12% hits; note: potency is the fitted concentration of half-maximal effect; % is set by controls: 0 for no effect and ±100 for the full control effect; nearly all actives have a fitted effect of over 50% in size
#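 Enzyme and substrate buffer are dispensed first and compound is pin-transferred. ADP at 130 uM final then starts the reaction, which runs 45 min at room temperature. Detection reagent is added for 10 min before luminescence is imaged.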
# CHX counter: affects cycloheximide protein synthesis inhibition readout, counter-screen; cell reporter, cycloheximide protein synthesis inhibition counterscreen; max response, %; 300,000 compounds, 12% hits; AID 2314; in the data active = max response mostly above about 13%, no sharp cut-off; inactive = mostly below about 14%; note: read at 38.3 µM for the half of the compounds with a filed dose; 0% is about no effect
# RE007 growth inh: less growth of the S. pombe RE007 Vpr strain. Potency, µM (series often up to 92.2 µM), for the others: at the top dose activity change, negative = less growth, hits mostly inhibitors. S. pombe RE007 Vpr strain, BacTiter-Glo ATP luminescence, 24 h. 360,000 compounds, 0.21% hits. AID 651644; active = well fitted falling curve with a large enough effect; inconclusive = small, poorly fitted or top-dose-only effect; inactive = no such curve, though single readings can be large or run the other way; note: potency is the fitted concentration of half-maximal effect; % is set by controls: 0 for no effect and ±100 for the full control effect; nearly all actives have a fitted effect of over 50% in size
#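 Fission yeast strain RE007, carrying one chromosomally integrated HIV-1 vpr copy, was seeded at OD 0.01 in PMG+AL medium with 23 nL pinned compound. After 24 h at 30 °C and 99% humidity, viability was read by BacTiter-Glo luminescence.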
# LmPK inh: blocks Leishmania mexicana pyruvate kinase activity; Q27686; purified LmPK, Kinase-Glo ATP luminescence, 1 h; Potency, µM (titrated, usually from 57.5 µM), for inactives: at the top dose activity change, negative = inhibition, actives largely listed as inhibitors; 290,000 compounds, 0.37% hits; note: potency is the fitted concentration of half-maximal effect; % is set by controls: 0 for no effect and ±100 for the full control effect
# Target sequence (Q27686 whole entry, looked up): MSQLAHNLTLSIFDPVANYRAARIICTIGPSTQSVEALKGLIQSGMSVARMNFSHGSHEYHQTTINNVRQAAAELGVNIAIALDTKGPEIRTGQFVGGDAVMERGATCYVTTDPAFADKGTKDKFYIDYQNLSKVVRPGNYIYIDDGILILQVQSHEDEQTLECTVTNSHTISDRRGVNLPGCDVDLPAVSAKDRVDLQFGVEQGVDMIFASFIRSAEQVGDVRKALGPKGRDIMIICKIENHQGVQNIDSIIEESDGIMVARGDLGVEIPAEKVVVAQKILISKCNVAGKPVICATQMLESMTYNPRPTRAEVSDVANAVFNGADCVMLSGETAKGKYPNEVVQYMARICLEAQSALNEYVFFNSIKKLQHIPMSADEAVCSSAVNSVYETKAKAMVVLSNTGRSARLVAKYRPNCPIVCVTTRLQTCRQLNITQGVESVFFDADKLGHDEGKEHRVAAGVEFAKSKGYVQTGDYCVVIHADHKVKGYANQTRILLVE
#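 Purified LmPK (0.1 nM) with 0.5 mM PEP and 0.1 mM ADP in imidazole buffer pH 7.2 with MgCl2/KCl, 1 h at room temperature. ATP formed was read by luciferase luminescence and normalized to no-enzyme and uninhibited controls.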
# Giardia FBPA inh: blocks Giardia fructose-bisphosphate aldolase activity. Potency, µM (doses to about 59.6 µM), for the others: top-dose activity, negative = inhibition, actives largely listed as inhibitors. purified Giardia FBPA. 290,000 compounds, 0.71% hits; note: potency is the fitted concentration of half-maximal effect; % is set by controls: 0 for no effect and ±100 for the full control effect; nearly all actives have a fitted effect of over 55% in size
#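 40 nM FBPA preincubated 10 min at RT with compound (up to 57.5 uM final), then substrate plus GAPDH/TPI/NAD/arsenate coupling and diaphorase/resazurin added. Fluorescence read after 20 min at RT, 525/598 nm.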
# Shiga toxin inh: inhibitors of Shiga toxin in Vero cells. Vero cells, Shiga toxin protein synthesis inhibition reporter. inhibition, % at 38.7 µM. 290,000 compounds, 9.2% hits. AID 2315; in the data active = inhibition mostly above about 28%, no sharp cut-off; inactive = mostly below about 43%; note: 0% is about no effect
# * marks the source's active call; other numbers are inactive results; i = inactive; ? = inconclusive; · = no result shown; [ ] = remark or other dose. Many of the other results were omitted from the sample, so hits are more common in it than they were. Unless noted, calls come from the whole dose curve; as a rule, active = well fitted curve in the direction sought with a large enough effect; inconclusive = small, poorly fitted or top-dose-only effect, or another doubt; inactive = no such curve, though single readings can be large; an effect the other way counts as inactive or inconclusive.
SMILES,TbPYK inhibitor,CHX counter,RE007 growth inh,LmPK inh,Giardia FBPA inh,Shiga toxin inh
C/C(=N\Nc1nc(C)cc(C)n1)c1ccc(N2CCOCC2)cc1,-11%,17,7%,3%,2%,20
O=C(c1cc2cc3ccc(Cl)cc3nc2o1)N1CCCCCC1,1%,21*,-3%,7%,13%,79*
N#Cc1ccc2c(=O)n(-c3ccccc3)sc2c1,3.2µM*,·,10µM*,·,·,·
Cc1ccc2nc(NC(=O)c3ccc(Cl)s3)sc2c1,-16%,25*,-14%,-1%,0%,51*
CCN(CC)S(=O)(=O)c1ccc(Cl)c(C(=O)Oc2cccnc2)c1,-5%,-3,9%,5%,7%,57
COC(=O)C1=C[C@@H](C(=O)OC)C2C3=C(C(=O)[C@@]2(CC(C)C)NC(=O)c2ccccc2)[C@H](C)n2c(=O)n(C)c(=O)n2[C@@H]3C1 (stereo not given in full),·,25,·,·,0%,-5
COc1cccc(C(=O)Oc2ccccc2/C=C\C(=O)c2cc3ccccc3o2)c1,0%,86*,-3%,-5%,-6%,63*
CC(=O)N1CCc2c(sc3c2c(=O)n(CCc2ccccc2)c(=O)n3CC(=O)Nc2ccc(C)c(F)c2)C1,4%,·,·,·,·,·
CC(=O)c1cccc(Nc2nc(-c3ccccc3)cs2)c1,-13%,33*,16%,-2%,-7%,107*
COc1ccc(/C=C/C(=O)c2cc(F)ccc2OC(=O)c2ccccc2)cc1OC,2%,·,-19%,·,·,·
CCOc1ccccc1CN1CCC(O)CC1,-5%,8,13%,2%,-17%,-10
COC(=O)c1ccc(NC(=O)c2cccc(N3C(=O)C4C5C=CC(C6CC56)C4C3=O)c2)cc1 (stereo not given),32%,33*,-1%,-3%,·,64*
CCNC(=S)N/N=C(\C)c1ccc2c(c1)OCCO2,-15%,-3,1%,1%,-12%,49*
CCCCc1ccc(Nc2cc(C)nc(-n3nc(C)cc3C)n2)cc1,-3%,·,·,·,·,·
Cc1ccc(C2CC(=O)Oc3cc(C)c(Cl)c(C)c32)cc1 (stereo not given),·,3,·,·,-1%[89.2 µM],i
Cc1ccccc1OCC(=O)N/N=C/c1ccccn1,2%,11,2%,3%,-22%,35*
Cc1ccnc(SCC(=O)N2CCc3ccccc32)n1,-2%,32*,1%,-7%,·,73*
COc1ccc(N=CC2=C(O)c3ccccc3C2=O)c(OC)c1,?,26*,-5%,?,-5%,48
COc1ccc(NC=O)c(C(=O)CCNC(C)=O)c1,·,-2,·,·,2%,-13
COCCN(CCOC)S(=O)(=O)c1ccc(C(=O)Nc2nnc(C3CC3)o2)cc1,6%,-3,-9%,0%,-1%,-1
Cc1cccc(OCCSc2ncnc3nc[nH]c23)c1,-2%,15*,-2%,-3%,2%,21
Cn1cccc1-c1cc2n(n1)CCC(=O)N2CCCC(=O)NCc1ccc(F)cc1,1%,·,·,·,·,·
CN1CCN(/N=C/c2nc(-c3ccccc3Cl)n3ccccc23)CC1,8%,-2,22%,-1%,-9%,-12
O=C(CCc1ccccc1)NC(=S)Nc1cccc(C(=O)O)c1,1%,58*,-9%,5%,-3%,103*
O=C1/C(=C/Nc2cccc([N+](=O)[O-])c2)CCc2ccccc21,-12%,81*,11%,-12%,-30%,29
SMILES,TbPYK inhibitor,CHX counter,RE007 growth inh,LmPK inh,Giardia FBPA inh,Shiga toxin inh
Cc1cc(C(=O)O)ccc1N=Cc1c(O)ccc2ccccc12,-4%,10*,-13%,0%,-19%,25
CN1CCN(CCc2nc3cc(NC(=O)c4ccco4)ccc3n2C)CC1,-2%,8,-5%,-4%,0%,8
Clc1ccc(CSc2ccc(-c3cccs3)nn2)cc1,2%,·,·,·,·,·
COc1ccc(CCN2C(=O)c3[nH]nc(-c4ccccc4O)c3C2c2ccc(OC)c(OC)c2)cc1 (stereo not given),-8%,·,·,·,·,·
COc1ccc(C2CC2C(=O)c2ccccn2)cc1 (stereo not given),-4%,41*,-14%,-14%,2%,46
CCCCNC(=O)CSc1nc2ccccc2nc1Cc1ccc(Cl)cc1,3%,·,·,·,·,·
O=C(N/N=C/c1ccc2c(c1)OCO2)c1ccc2c(c1)OCCO2,5%,55*,0%,-10%,-6%,64*
CCN(CC)S(=O)(=O)c1ccc(C(=O)NC2CC(=O)N(c3ccc(OC)c(OC)c3)C2)cc1 (stereo not given),-5%,·,·,·,·,·
Cc1ccc(C(=O)NNC(=S)NC(=O)c2ccccc2)cc1,-12%,·,-16%,·,·,·
CCC1CCc2c(sc(NC(=O)c3cnccn3)c2C(N)=O)C1 (stereo not given),-18%,-3,-9%,-4%,10%,·
CC1CCN(CCOCCOc2ccc(Cl)cc2Br)CC1,-13%,-4,-4%,-1%,?,-33
C1=C(c2ccccc2)Nc2nnnn2C1c1cccs1 (stereo not given),-2%,16*,4%,3%,4%,69*
c1ccc(C2=NNC(c3ccco3)=Nc3ccccc32)cc1,2%,17*,-16%,7%,-4%,23
COc1cccc([C@@H]2Oc3ccc(OC)cc3C(=O)[C@H]2OC(=O)Nc2ccc(C)c(Br)c2)c1,·,·,·,·,-4%,·
O=C(Nc1ccc(N2CCCC2)c(Cl)c1)c1ccccc1F,-3%,·,-12%,·,·,·
CCOC(=O)C1CCN(C(c2cccnc2)c2c(NC(=O)c3ccco3)sc(C)c2C)CC1 (stereo not given),-6%,21*,9%,10%,-23%,32
Cn1c(-n2cccc2)c(-c2c(-c3ccc(F)cc3)[nH]c3c2c(=O)n(C)c(=O)n3C)c(=O)n(C)c1=O,4%,·,·,·,·,·
COc1ccc(-c2csc(Nc3cccnc3)n2)cc1,-3%,52*,0%,3%,-9%,99*
Cc1ccccc1-c1noc(CSc2nnc(Cc3ccccc3)n2-c2ccc(F)cc2)n1,1%,·,·,·,·,·
CCc1c(C)c2ccc(OCC(N)=O)cc2oc1=O,-4%,20*,-7%,-7%,3%,45
CCN1CCc2c(sc(N)c2C#N)C1,-2%,-1,-2%,-3%,?,-3
Cc1ccc2nc(NC(=O)CSc3nncc(=O)n3N)sc2c1,-2%,34*,12%,-2%,-3%,18
O=C(/C=C/c1ccco1)NC(=S)Nc1ccccc1N1CCOCC1,4%,-3,13%,4%,-2%,-14
O=C(Nc1ccc2snnc2c1)N1CCOCC1,2%,-5,22%,-1%,0%,-2
Cc1ccc(NC(=O)c2sc3nc[nH]c(=O)c3c2C)cc1Cl,0%,·,·,·,·,·
Cc1cccc(C)c1NC(=O)c1ccc([N+](=O)[O-])s1,-24%,-2,-7%,-2%,9%,-5
Cc1ccccc1CN1CCC(CNc2ncnc3onc(-c4ccc(Cl)cc4)c23)CC1,-1%,·,·,·,·,·
O=C(c1ccccc1)n1ccc(-c2cnc(-c3ccccc3)s2)n1,-8%,40*,2%,2%,4%,97*
